For part of these data: Entries with a potency or affinity are not part of this list. Activity calls are given as the source filed them.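 How the source made its calls, unless noted: active means primary screen hit whose fluorescence ratio, in both repeats, exceeds the weak agonist control mean by 3 SD; inactive means the rest.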
Legend:
[1] = test system: TRPC4 beta (transient receptor potential cation channel C4), mouse; assay: TRPC4 cation channel opening, retest – cell-based, Fluo4 calcium, HEK293 TRPC4beta/mu-opioid, duplicates, 10 µM, confirmation (AID 2426;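 active means fluorescence ratio normalized to control raised more than 50% in primary screen plus both repeat runs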); settings: Fluo4 calcium fluorescence, at 10 µM; stronger effect = higher value
[2] = test system: transient receptor potential cation channel C4 beta (TRPC4), mouse; assay: TRPC4 cation channel opening, second retest – cell-based, second round, Fluo4, HEK293 TRPC4beta/mu-opioid, 1 µM, confirmation (AID 2461;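 active means primary screen active and over 50% activation in each of two duplicate runs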); settings: Fluo4 calcium fluorescence, at 1 µM; stronger effect = higher value
[3] = test system: TRPC4 (transient receptor potential cation channel C4 beta), mouse; assay: potentiation of DAMGO EC20 TRPC4 response – cell-based, second round, Fluo-4, HEK293 TRPC4beta/mu-opioid, 1 µM, confirmation (AID 2554); settings: DAMGO EC20, Fluo-4 calcium flux, at 1 µM; stronger effect = higher value
[4] = test system: TRPC4 beta (transient receptor potential cation channel C4), mouse; assay: potentiation of DAMGO EC20 TRPC4 response – cell-based, Fluo-4, HEK293 TRPC4beta/mu-opioid, confirmation (AID 2555;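 active means primary screen hit whose calcium fluorescence ratio, in both repeats, exceeds the weak agonist control mean by 3 SD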); settings: DAMGO EC20, Fluo-4 calcium flux, at 10 µM; stronger effect = higher value
[5] = target: Short transient receptor potential channel 4 (Mus musculus) (UniProt Q9QUQ5); assay: blockers of DAMGO-evoked TRPC4 calcium flux – cell-based, Fluo4, HEK293 TRPC4beta/mu-opioid, confirmation (AID 2636;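 active means calcium signal cut by more than 3 SD below the full-agonist control yet still positive, in both repeats and the earlier primary screen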); settings: at 10 µM; stronger effect = higher value
Sequence of Short transient receptor potential channel 4 (Mus musculus) (Q9QUQ5 whole entry, looked up): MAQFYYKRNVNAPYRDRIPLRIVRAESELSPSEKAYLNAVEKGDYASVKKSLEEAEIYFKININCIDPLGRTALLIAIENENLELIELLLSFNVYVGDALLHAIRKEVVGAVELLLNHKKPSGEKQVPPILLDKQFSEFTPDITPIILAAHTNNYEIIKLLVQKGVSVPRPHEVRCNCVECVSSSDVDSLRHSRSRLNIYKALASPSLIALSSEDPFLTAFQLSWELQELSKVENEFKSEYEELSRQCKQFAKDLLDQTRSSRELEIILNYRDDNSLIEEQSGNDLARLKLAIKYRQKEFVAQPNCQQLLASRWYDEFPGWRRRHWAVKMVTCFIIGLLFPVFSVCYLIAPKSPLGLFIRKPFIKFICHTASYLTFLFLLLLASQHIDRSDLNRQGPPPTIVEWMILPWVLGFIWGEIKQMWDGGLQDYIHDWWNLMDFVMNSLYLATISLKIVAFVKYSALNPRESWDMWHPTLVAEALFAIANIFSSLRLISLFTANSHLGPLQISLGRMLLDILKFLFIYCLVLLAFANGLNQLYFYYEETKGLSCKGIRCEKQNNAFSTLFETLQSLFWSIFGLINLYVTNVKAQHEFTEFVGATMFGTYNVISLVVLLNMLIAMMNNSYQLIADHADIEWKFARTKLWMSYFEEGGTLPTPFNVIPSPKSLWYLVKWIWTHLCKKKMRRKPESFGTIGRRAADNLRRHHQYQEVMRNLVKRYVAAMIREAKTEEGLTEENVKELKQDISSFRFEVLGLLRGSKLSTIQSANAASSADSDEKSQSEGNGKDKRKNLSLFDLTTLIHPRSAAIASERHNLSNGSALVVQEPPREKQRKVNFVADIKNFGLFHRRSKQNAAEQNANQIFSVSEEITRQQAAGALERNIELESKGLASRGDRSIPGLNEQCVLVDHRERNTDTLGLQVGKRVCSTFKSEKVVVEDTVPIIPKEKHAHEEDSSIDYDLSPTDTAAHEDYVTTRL

[6] = target: Short transient receptor potential channel 4 (Mus musculus) (UniProt Q9QUQ5); assay: blockers of DAMGO-evoked TRPC4 calcium flux – cell-based, second round, Fluo4, HEK293 TRPC4beta/mu-opioid, 1 µM, confirmation (AID 2637;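 active means calcium signal ratio cut to more than 3 SD under the fully stimulated control mean yet still positive, in both repeats and the primary screen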;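 on inhibition: percent of integrated ratio relative to wells lacking test compound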); settings: at 1 µM; stronger effect = higher value
[7] = target: Short transient receptor potential channel 4 (Mus musculus) (UniProt Q9QUQ5); assay: calcium entry via TRPC4 opening agents – cell-based, HEK293 TRPC4/mu-opioid, Fluo-4 calcium, dose response (AID 434937;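 active means primary screen activator hit with a dose response curve and TRPC4 channel activation at any tested dose; inactive means no activation, no dose response, or not a primary hit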)
[8] = target: Short transient receptor potential channel 4 (Mus musculus) (UniProt Q9QUQ5); assay: potentiation of DAMGO-evoked TRPC4 calcium signal – cell-based, HEK293 TRPC4/mu-opioid, Fluo-4 calcium, EC20 DAMGO, dose response (AID 434941;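 active means earlier screen potentiator hit that boosts the TRPC4 ion channel at some dose, with a dose response; inactive means no potentiation, no dose response, or not a prior hit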;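 further: calcium entry triggered by an EC20 dose of DAMGO at the co-expressed mu-opioid receptor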)
[9] = target: Short transient receptor potential channel 6 (Mus musculus) (UniProt Q61143); assay: TRPC6 blockade by TRPC4 inhibitor hits – cell-based, HEK293, membrane potential dye, duplicate, selectivity assay for TRPC4 inhibitor project, confirmation (AID 434948;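 active means active in primary screen and both duplicates, each dropping signal beyond three positive-control SD with fluorescence still positive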); settings: HEK293 TRPC6, membrane potential dye fluorescence, at 10 µM, stimulated with maximal-effect acetylcholine; stronger effect = higher value
Sequence of Short transient receptor potential channel 6 (Mus musculus) (Q61143 whole entry, looked up): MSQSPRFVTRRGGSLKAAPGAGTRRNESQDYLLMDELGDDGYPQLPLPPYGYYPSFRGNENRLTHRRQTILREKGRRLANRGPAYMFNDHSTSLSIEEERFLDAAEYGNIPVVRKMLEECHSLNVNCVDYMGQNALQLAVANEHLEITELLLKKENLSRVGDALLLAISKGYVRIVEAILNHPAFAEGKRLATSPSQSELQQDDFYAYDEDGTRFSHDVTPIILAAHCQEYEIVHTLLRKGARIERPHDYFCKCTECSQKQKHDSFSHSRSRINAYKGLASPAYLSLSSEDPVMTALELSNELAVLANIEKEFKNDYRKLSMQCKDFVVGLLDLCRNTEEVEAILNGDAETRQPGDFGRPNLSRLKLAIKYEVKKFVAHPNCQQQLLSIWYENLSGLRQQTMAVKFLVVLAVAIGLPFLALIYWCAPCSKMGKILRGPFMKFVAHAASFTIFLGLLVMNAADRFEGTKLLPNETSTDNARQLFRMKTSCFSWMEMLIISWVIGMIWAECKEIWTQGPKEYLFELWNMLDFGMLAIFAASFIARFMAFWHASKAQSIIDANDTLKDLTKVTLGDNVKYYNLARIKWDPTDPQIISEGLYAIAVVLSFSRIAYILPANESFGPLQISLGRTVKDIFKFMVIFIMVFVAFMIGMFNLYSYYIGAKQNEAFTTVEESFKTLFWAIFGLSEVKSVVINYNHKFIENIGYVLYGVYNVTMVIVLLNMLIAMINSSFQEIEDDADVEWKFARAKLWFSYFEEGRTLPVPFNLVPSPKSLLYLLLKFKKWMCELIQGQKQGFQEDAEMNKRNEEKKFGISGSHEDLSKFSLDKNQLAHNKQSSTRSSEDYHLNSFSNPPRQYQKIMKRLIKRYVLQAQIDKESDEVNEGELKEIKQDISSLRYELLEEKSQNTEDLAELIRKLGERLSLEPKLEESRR

[10] = target: Short transient receptor potential channel 6 (Mus musculus) (UniProt Q61143); assay: TRPC6 opening by TRPC4 activator hits – cell-based, HEK293, membrane potential dye, duplicate, selectivity assay for TRPC4 activator project, confirmation (AID 434950;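 active means membrane potential signal rise above negative control mean plus 3 SD in both duplicates, also active in the earlier TRPC4 screen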); settings: HEK293 TRPC6, membrane potential fluorescence, at 10 µM; activation: stronger effect = higher value; outcome: activation
[11] = target: Short transient receptor potential channel 6 (Mus musculus) (UniProt Q61143); assay: positive modulators of mouse TRPC6 channel – HEK293 cells, membrane potential dye, duplicate, selectivity assay for TRPC4 potentiator project, confirmation (AID 434952;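 active means compound raising the membrane signal above positive-control mean plus 3 SD in both repeats, and a primary screen hit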); settings: HEK293 TRPC6, membrane potential dye fluorescence, at 10 µM, maximal acetylcholine added after compound; stronger effect = higher value
[12] = target: Short transient receptor potential channel 4 (Mus musculus) (UniProt Q9QUQ5); assay: calcium flux activators in TRPC4/5HT1a cells, counter-screen for TRPC4 activator project, cell-based, second counter screen, HEK293 TRPC4/5HT1a, Fluo-4 (AID 434977;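 active means calcium signal rise above buffer-control mean plus 5 SD in both duplicates, and also a hit in the primary screen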); settings: Fluo-4 calcium flux, at 10 µM; stronger effect = higher value
[13] = serotonin-gated TRPC4 signal block – cell-based, second counter screen, HEK293 TRPC4/5HT1a, Fluo-4, counter-screen for TRPC4 inhibitor project, confirmation (AID 434978;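 active means primary screen active whose calcium signal fell more than 3 SD beyond the full-serotonin control mean in both duplicate plates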;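 on outcome: serotonin given first at submaximal then at maximal dose after compound preincubation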); settings: Fluo-4 calcium flux, at 10 µM, serotonin added to trigger calcium flux; stronger effect = higher value
[14] = test system: TRPC4 (mouse), co-expressed with 5HT1a in HEK293; assay: enhancement of serotonin-evoked TRPC4 response – cell-based, second counter screen, HEK293 TRPC4/5HT1a, Fluo-4, counter-screen for TRPC4 potentiator project, confirmation (AID 434979;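 active means signal rise over 3 SD above mean of control wells given weak agonist, in both repeats and first screen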); settings: Fluo-4 calcium flux, at 10 µM, serotonin added at its EC20 dose; stronger effect = higher value
[15] = nonspecific calcium rise without TRPC4 – cell-based, HEK293 mu-opioid receptor line, counter-screen for TRPC4 activator project, confirmation (AID 449723;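 active means hit in primary screen, with calcium signal over 5 SD above buffer well mean in both duplicates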;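 further: counter screen cells carry the mu-opioid receptor alone and lack TRPC4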); settings: HEK293 mu-opioid cells, Fluo-4 calcium fluorescence, at 10 µM; stronger effect = higher value
[16] = nonspecific potentiation of DAMGO calcium response – cell-based, HEK293 mu-opioid receptor line, counter-screen for TRPC4 allosteric potentiator project, confirmation (AID 449724;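 active means calcium signal rise more than 3 SD above the low-dose agonist control mean, in both duplicate plates and the primary screen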); settings: HEK293 mu-opioid receptor cells, Fluo-4 calcium flux, at 10 µM, compound added before EC20 DAMGO stimulus; stronger effect = higher value

Measured: inhibition

COc1ccc([N+](=O)[O-])cc1NCc1ccco1
active: [5] 69%
inactive: all other assays above

CCCOc1ccc(-c2nc(SCc3ccccc3)[nH]c(=O)c2C#N)cc1OC
active: [5] 66%
inactive: all other assays above

COc1ccc2c(c1)C=C(CN1CCC(CO)(CCc3ccccc3)CC1)CO2
active: [5] 102% | [13] 35.7%
inactive: all other assays above

O=C(c1cccc(C(F)(F)F)c1)C1CCCN(Cc2cccn2-c2ccccn2)C1 (stereo not given)
active: [5] 72% | [9] 43% | [13] 29.2%
inactive: all other assays above

Fc1ccc(CN2CCC(Cc3ccccc3)CC2)cc1F
active: [5] 89% | [13] 25.9%
inactive: all other assays above

Cc1cc(-c2cn3ccccc3n2)c(C)n1-c1ccccc1
active: [5] 101% | [6] 40%
inactive: all other assays above

Cc1cc([N+](=O)[O-])ccc1NCc1ccccc1
active: [5] 97% | [6] 44%
inactive: all other assays above

Cc1cc(N/N=C/c2ccccc2F)c2ccccc2n1
active: [5] 97% | [6] 67% | [13] 13.1%
inactive: all other assays above

Cc1cccc(N(Cc2ccccc2)C(=O)CSC(C)C(=O)Nc2cc(C)on2)c1 (stereo not given)
active: [5] 91% | [13] 31.4%
inactive: all other assays above

COc1ccc2c(C)cc(N3CCCCCC3)nc2c1
active: [5] 96% | [6] 63% | [9] 33.5% | [13] 20.8%
inactive: all other assays above

Cc1cccc(NC(=O)CSc2nnc(-c3cc(C)n(-c4ccccc4)c3C)o2)c1C
active: [5] 78% | [13] 16.2%
inactive: all other assays above

CCOC(=O)c1c(NC(=O)C2CC(Cl)=CCC2C(=O)O)sc2c1CCCCC2 (stereo not given)
active: [5] 96% | [6] 43% | [13] 31.8%
inactive: all other assays above

OCCNc1nc(NCc2ccccc2)c2ccccc2n1
active: [5] 96% | [6] 61% | [13] 21.4%
inactive: all other assays above

Cc1cccc2cc(CN(Cc3nnnn3Cc3ccccc3)C3CCCC3)c(=O)[nH]c12
active: [5] 91% | [6] 63%
inactive: all other assays above

CC12CCC(C/C1=N/OC(=O)c1cccc([N+](=O)[O-])c1)C2(C)C (stereo not given)
active: [5] 82% | [6] 40% | [13] 28.3%
inactive: all other assays above
